The chains are these.
B1: 130 (nucleosome)
DNA 1: ATCCTGGAGAATCCCGGTGCCGAGGCCGCTCAATTGGTCGTAGACAGCTCTAGCACCGCTTAAACGCACGTACGCGCTGTCCCCCGCGTTTTAACCGCCAAGGGGATTACTCCCTAGTCTCCAGGCACGTGTTCAAGGCCAACATCCTGTGAT
DNA 2: ATCACAGGATGTTGGCCTTGAACACGTGCCTGGAGACTAGGGAGTAATCCCCTTGGCGGTTAAAACGCGGGGGACAGCGCGTACGTGCGTTTAAGCGGTGCTAGAGCTGTCTACGACCAATTGAGCGGCCTCGGCACCGGGATTCTCCAGGAT
modifications: reconstituted with mouse histones H2A, H2B, H3.3 and H4
B2: 131 (nucleosome)
DNA 1: B1 DNA 1 with T133C, C134T, A135C, G137A, C139G, A141C
DNA 2: B1 DNA 2 with T13G, G15C, C17T, T19G, G20A, A21G
modifications: reconstituted with mouse histones H2A, H2B, H3.3 and H4
B3: 132 (nucleosome)
DNA 1: ATCCTGGAGAATCCCGGTGCCGAGGCCGCTCAATTGGTCGTAGACAGCTCTAGCACCGCTTAAACGCACGTACGCGCTGTCCCCCGCGTTTTAACCGCCAAGGGGATTACTCCCTAGTCTCCAGGCACGTGTCATCAAGGCCAATCCTGTGAT
DNA 2: ATCACAGGATTGGCCTTGATGACACGTGCCTGGAGACTAGGGAGTAATCCCCTTGGCGGTTAAAACGCGGGGGACAGCGCGTACGTGCGTTTAAGCGGTGCTAGAGCTGTCTACGACCAATTGAGCGGCCTCGGCACCGGGATTCTCCAGGAT
modifications: reconstituted with mouse histones H2A, H2B, H3.3 and H4
B4: 137 (nucleosome)
DNA 1: B3 DNA 1 with T135G, C136A, A137T, G139T, G140T, C142A, A144G, T145G, T148A
DNA 2: B3 DNA 2 with A6T, A9C, T10C, G12T, C14A, C15A, T17A, G18T, A19C
modifications: reconstituted with mouse histones H2A, H2B, H3.3 and H4
B5: 138 (nucleosome)
DNA 1: B3 DNA 1 with T135G, C136A, A137T, G139T, G140A, C141T, T145G, C146G, T148C, G149A
DNA 2: B3 DNA 2 with C5T, A6G, G8C, A9C, G13A, C14T, C15A, T17A, G18T, A19C
modifications: reconstituted with mouse histones H2A, H2B, H3.3 and H4
B6: 15 (nucleosome)
DNA 1: ATCCTGGAGAATCCCGGTCAAGGCCACGCTCAATTGGTCGTAGACAGCTCTAGCACCGCTTAAACGCACGTACGCGCTGTCCCCCGCGTTTTAACCGCCAAGGGGATTACTCCCTAGTCTCCAGGCACGTGTCAGATATATACATCCTGTGAT
DNA 2: ATCACAGGATGTATATATCTGACACGTGCCTGGAGACTAGGGAGTAATCCCCTTGGCGGTTAAAACGCGGGGGACAGCGCGTACGTGCGTTTAAGCGGTGCTAGAGCTGTCTACGACCAATTGAGCGTGGCCTTGACCGGGATTCTCCAGGAT
modifications: reconstituted with mouse histones H2A, H2B, H3.3 and H4
B7: 16 (nucleosome)
DNA 1: B6 DNA 1 with C19T, A20C, G22A, C24G, A26C, C27A
DNA 2: B6 DNA 2 with G127T, T128G, G130C, C132T, T134G, G135A
modifications: reconstituted with mouse histones H2A, H2B, H3.3 and H4
B8: 127 (nucleosome)
DNA 1: ATCCTGGAGAATCCCGGTGCCGAGGCCGCTCAATTGGTCGTAGACAGCTCTAGCACCGCTTAAACGCACGTACGCGCTGTCCCCCGCGTTTTAACCGCCAAGGGGATTACTCCCTAGTCTCCAGGCACGTCAAGGCCATATACATCCTGTGAT
DNA 2: ATCACAGGATGTATATGGCCTTGACGTGCCTGGAGACTAGGGAGTAATCCCCTTGGCGGTTAAAACGCGGGGGACAGCGCGTACGTGCGTTTAAGCGGTGCTAGAGCTGTCTACGACCAATTGAGCGGCCTCGGCACCGGGATTCTCCAGGAT
modifications: reconstituted with mouse histones H2A, H2B, H3.3 and H4
B9: 128 (nucleosome)
DNA 1: B8 DNA 1 with C131T, A132C, G134A, C136G, A138C, T139A
DNA 2: B8 DNA 2 with A15T, T16G, G18C, C20T, T22G, G23A
modifications: reconstituted with mouse histones H2A, H2B, H3.3 and H4
B10: 17 (nucleosome)
DNA 1: B6 DNA 1 with C19G, A20T, A21C, G22A, G23A, C24G, C25G, A26C, G28A
DNA 2: B6 DNA 2 with C126T, T128G, G129C, G130C, C131T, C132T, T133G, T134A, G135C
modifications: reconstituted with mouse histones H2A, H2B, H3.3 and H4
B11: 133 (nucleosome)
DNA 1: B3 DNA 1 with T135G, C136T, A137C, G139A, C141G, A143C
DNA 2: B3 DNA 2 with T11G, G13C, C15T, T17G, G18A, A19C
modifications: reconstituted with mouse histones H2A, H2B, H3.3 and H4
B12: 129 (nucleosome)
DNA 1: B1 DNA 1 with T133C, C134A, A136G, G138C, C140A, A141T
DNA 2: B1 DNA 2 with T13A, G14T, C16G, T18C, G20T, A21G
modifications: reconstituted with mouse histones H2A, H2B, H3.3 and H4
B13: 134 (nucleosome)
DNA 1: ATCCTGGAGAATCCCGGTGCCGAGGCCGCTCAATTGGTCGTAGACAGCTCTAGCACCGCTTAAACGCACGTACGCGCTGTCCCCCGCGTTTTAACCGCCAAGGGGATTACTCCCTAGTCTCCAGGCACGTGTCAGATCAAGGCCACCTGTGAT
DNA 2: ATCACAGGTGGCCTTGATCTGACACGTGCCTGGAGACTAGGGAGTAATCCCCTTGGCGGTTAAAACGCGGGGGACAGCGCGTACGTGCGTTTAAGCGGTGCTAGAGCTGTCTACGACCAATTGAGCGGCCTCGGCACCGGGATTCTCCAGGAT
modifications: reconstituted with mouse histones H2A, H2B, H3.3 and H4
B14: 135 (nucleosome)
DNA 1: B13 DNA 1 with C138T, A139C, G141A, C143G, A145C, C146A
DNA 2: B13 DNA 2 with G8T, T9G, G11C, C13T, T15G, G16A
modifications: reconstituted with mouse histones H2A, H2B, H3.3 and H4
B15: 139 (nucleosome)
DNA 1: B13 DNA 1 with C138A, A139T, G141T, G142T, C144A, C146G, C147G, T148C, G149C, T150A
DNA 2: B13 DNA 2 with A4T, C5G, A6G, G7C, G8C, G10T, C12A, C13A, T15A, G16T
modifications: reconstituted with mouse histones H2A, H2B, H3.3 and H4

Where a chain is given by its changes, count along the chain named. In names and notes the source's numbering stands.

In one assay the target is NR5A2 wild type;histone octamer (Homo sapiens;, UniProt O00482;C0HKE1;Q6ZWY9;P84244;P62806 1-541;2-130;2-126;2-136;2-103, |). Nature of the assay: SeEN-seq (EMSA of nucleosome library followed by sequencing); 0.8 uM human NR5A2; 20 mM Tris-HCl pH 7.5, 120 mM NaCl, 1 mM MgCl2, 10 uM ZnCl2, 1 mM DTT, 100 ug/ml BSA, room temperature, 30 min; 0.1 uM nucleosome library; high values mean tight binding. For orientation: In EMSA bound probe runs differently from free probe, usually more slowly.
With B1, the binding signal is 1.7 log2 enrichment (bound/unbound, relative to Widom 601).
B2: the binding signal is 3.61 log2 enrichment (bound/unbound, relative to Widom 601).
The same measure, in the same setting: the figure for B3 is 3.78 log2 enrichment (bound/unbound, relative to Widom 601); for B4 it is 6.9 log2 enrichment (bound/unbound, relative to Widom 601).
On the same count and under the same terms, the figure for B5 is 7.13 log2 enrichment (bound/unbound, relative to Widom 601); for B6 it is 1.12 log2 enrichment (bound/unbound, relative to Widom 601).
Same read-out and setting: the same measure for B7: 1.52 log2 enrichment (bound/unbound, relative to Widom 601); for B8: 4.33 log2 enrichment (bound/unbound, relative to Widom 601).
As to B9, the binding signal is 5.29 log2 enrichment (bound/unbound, relative to Widom 601).
On to B10, for which the binding signal is 1.96 log2 enrichment (bound/unbound, relative to Widom 601).
For the molecule B11, the binding signal was 4.27 log2 enrichment (bound/unbound, relative to Widom 601).
Still for that read-out and setting: the figure for B12 is 2.87 log2 enrichment (bound/unbound, relative to Widom 601); for B13 it is 5.2 log2 enrichment (bound/unbound, relative to Widom 601).
On the same count and under the same terms, the figure for B14 is 7.68 log2 enrichment (bound/unbound, relative to Widom 601).
Still for that read-out and setting: the figure for B15 is 8.13 log2 enrichment (bound/unbound, relative to Widom 601).

In the next assay the target is mouse Nr5a2 wild type;histone octamer (Mus musculus;, UniProt P45448;C0HKE1;Q6ZWY9;P84244;P62806 1-560;2-130;2-126;2-136;2-103, |). Briefly: SeEN-seq (EMSA of nucleosome library followed by sequencing); 1.2 uM mouse Nr5a2; 20 mM Tris-HCl pH 7.5, 120 mM NaCl, 1 mM MgCl2, 10 uM ZnCl2, 1 mM DTT, 100 ug/ml BSA, room temperature, 30 min; 0.1 uM nucleosome library; high values mean tight binding.
Turning to B1, the binding signal is 1.35 log2 enrichment (bound/unbound, relative to Widom 601).
The same measure, in the same setting: the figure for B2 is 3.22 log2 enrichment (bound/unbound, relative to Widom 601); for B3 it is 3.09 log2 enrichment (bound/unbound, relative to Widom 601).
For the molecule B4, the binding signal was 5.78 log2 enrichment (bound/unbound, relative to Widom 601).
With B5, the binding signal is 5.66 log2 enrichment (bound/unbound, relative to Widom 601).
On the same count and under the same terms, the same measure for B6: 1.33 log2 enrichment (bound/unbound, relative to Widom 601); for B7: 1.81 log2 enrichment (bound/unbound, relative to Widom 601).
For the molecule B8, the binding signal was 3.32 log2 enrichment (bound/unbound, relative to Widom 601).
The same measure, in the same setting: the figure for B9 is 4.1 log2 enrichment (bound/unbound, relative to Widom 601); for B10 it is 1.98 log2 enrichment (bound/unbound, relative to Widom 601).
With B11, the binding signal was 3.65 log2 enrichment (bound/unbound, relative to Widom 601).
Turning to B12, the binding signal was 2.23 log2 enrichment (bound/unbound, relative to Widom 601).
Turning to B13, the binding signal was 3.67 log2 enrichment (bound/unbound, relative to Widom 601).
The same measure, in the same setting: the same measure for B14: 5.73 log2 enrichment (bound/unbound, relative to Widom 601).
Still for that read-out and setting: the same measure for B15: 5.56 log2 enrichment (bound/unbound, relative to Widom 601).

(Values after publication PMC11102866, “Nucleosome-bound NR5A2 structure reveals pioneer factor mechanism by DNA minor groove anchor competition”.)
